High-throughput results from PubChem.
CCHF vOTU inh – CCHFV vOTU protease inhibitors, primary screen, biochemical, Pep-AMC substrate, fluorescence; inhibition, % at 11.5 µM; actives 0.55% (n = 370,000); Crimean-Congo hemorrhagic fever virus L polyprotein viral ovarian tumor (vOTU) protease …; note: 0% = vehicle wells with enzyme and 100% = no enzyme wells
RecA splice inh – Mtb RecA intein splicing inhibitors, primary screen, biochemical, fluorescence, HTS; Protein RecA (Mycobacterium tuberculosis (strain ATCC 25618 / H37Rv)), P9WHJ3; cell-free RecA intein splicing; inhibition, % (concentration not given with the values); actives 0.75% (n = 290,000); AID 2221, 2009; in the data active = inhibition above about 30%; inconclusive = no clear call, values can overlap the other calls;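 note: 0% = vehicle wells and 100% = reference inhibitor control wells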
Target sequence (P9WHJ3 whole entry, looked up, canonical isoform): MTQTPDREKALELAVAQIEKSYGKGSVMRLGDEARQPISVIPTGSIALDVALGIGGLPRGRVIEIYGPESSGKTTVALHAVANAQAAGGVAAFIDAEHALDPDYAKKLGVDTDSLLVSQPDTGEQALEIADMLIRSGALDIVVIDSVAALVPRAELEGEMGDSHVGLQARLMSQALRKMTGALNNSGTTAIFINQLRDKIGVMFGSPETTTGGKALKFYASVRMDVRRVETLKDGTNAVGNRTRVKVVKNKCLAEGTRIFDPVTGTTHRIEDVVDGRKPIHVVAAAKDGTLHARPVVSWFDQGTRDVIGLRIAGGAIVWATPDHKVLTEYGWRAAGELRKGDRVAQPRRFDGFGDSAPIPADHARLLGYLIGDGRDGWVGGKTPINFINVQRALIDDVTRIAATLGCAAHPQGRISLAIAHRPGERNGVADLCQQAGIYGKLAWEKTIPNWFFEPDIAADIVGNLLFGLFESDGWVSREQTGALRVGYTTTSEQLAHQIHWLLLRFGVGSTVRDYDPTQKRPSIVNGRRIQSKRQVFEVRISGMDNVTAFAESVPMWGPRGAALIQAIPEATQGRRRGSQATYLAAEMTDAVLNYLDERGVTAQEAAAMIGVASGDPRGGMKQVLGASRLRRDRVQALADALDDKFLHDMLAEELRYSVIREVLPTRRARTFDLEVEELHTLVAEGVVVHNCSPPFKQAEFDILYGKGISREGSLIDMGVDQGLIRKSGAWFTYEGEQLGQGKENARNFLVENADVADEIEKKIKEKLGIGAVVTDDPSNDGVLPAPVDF
Mtb bLac sens – beta-lactam sensitization of Mtb H37Rv, H37Rv. M. tuberculosis H37Rv growth with meropenem, percent inhibition. inhibition, % at 25 µM. actives 0.27% (n = 330,000). AID 434955, 2010; call rule not given here;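 note: growth measured after seven days incubation then overnight dye step; 0% = bacteria only wells and 100% = bacteria with antibiotic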
GDH-TPI counter – GDH-TPI coupling enzyme inhibitors, primary screen, artefact control for M. tuberculosis FBA inhibitor project, biochemical, absorbance, full deck; GDH-TPI coupled enzyme counterscreen, NADH absorbance; inhibition, % at 4.8 µM; actives 1.2% (n = 360,000); AID 588335, 2011;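 note: 0% = DMSO wells and 100% = wells lacking the enzyme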
Mtb FBA inh – Mtb FBA enzyme inhibitors, primary screen, biochemical, fluorescence, strain H37Rv. Fructose-bisphosphate aldolase (Mycobacterium tuberculosis (strain ATCC 25618 / H37Rv)), …. purified M. tuberculosis FBA, fluorescence read-out. inhibition, % at 1 µM. actives 2.3% (n = 360,000). AID 588726, 2011; in the data active = inhibition above about 27%;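 note: 0% = vehicle and 100% = reference inhibitor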
Active calls of the source: *; i = inactive; ? = inconclusive; / = not tested or not shown; + = active, no number. Compounds with a hit are over-represented: about 4.2% of the library has one in this group of screens. Cut-off read from the data, not from the text of the source, unless noted: active = inhibition above about 30%; inactive = the rest.

SMILES | CCHF vOTU inh | RecA splice inh | Mtb bLac sens | GDH-TPI counter | Mtb FBA inh
COc1cc(OC)cc(C(=O)/C=C2\Sc3ccccc3N2C)c1 | -4 | -13 | 1 | 12 | 2
CC(=O)c1ccc(N2CCN(C(=O)C3(S(=O)(=O)c4ccc(Cl)cc4)CC3)CC2)cc1 | 2 | -2 | 21 | 34* | 3
COCCCNC(=O)[C@H]1O[C@@H](n2cnc3c(=O)[nH]c(N)nc32)[C@H](O)[C@@H]1O | -10 | / | / | / | /
CCOC(=O)[C@]12CCCCC/C=C\1N(CCc1ccc(Cl)cc1)C(=O)[C@H]2CC(=O)NCc1ccc(C)o1 | 17 | / | / | / | /
CC(=O)N1N=C(c2ccco2)CC1c1cccs1 (configuration not stated) | -11 | 1 | 0 | 2 | 1
COc1ccc(/C=C/C(=O)Nc2nc(C)c(C(=O)N(C)C)s2)cc1OC | 6 | 1 | -1 | 34* | 2
O=C1NC(=S)S/C1=C\c1cccc([N+](=O)[O-])c1 | 6 | / | / | 33* | -5
COc1cc(/C=N/NC2=NS(=O)(=O)c3ccccc32)cc(OC)c1OC | 20 | -4 | 11 | 12 | -3
Cc1nc2ccccn2c1C(=O)N/N=C/c1ccc(CNC(=O)C(=O)Nc2ccccc2)o1 | 3 | 2 | 9 | 38* | 0
COc1ccc(/C=N/NC(=O)c2ccc3c(c2)OCO3)c(C(=O)O)c1OC | -1 | / | 3 | 33* | 1
Cc1sc2ncnc(N/N=C/c3ccc(O)cc3)c2c1C | -8 | -1 | 9 | 48* | 1
Cc1cc(-n2c(=O)c(C#N)cc3c(=O)n4cccc(C)c4nc32)no1 | -114 | -330 | -9 | -7 | +
CCOP(=S)(OCC)Oc1ccc2c(C)c(Cl)c(=O)oc2c1 | 4 | / | / | 10 | 9
COc1ccc(OC)c(C=Nc2ccccc2-c2nc3ccccc3[nH]2)c1 | -314 | 0 | -3 | 17 | +
COc1ccccc1Oc1coc2c(CN(C)C)c(O)ccc2c1=O | -128 | -7 | 0 | 25 | 114*
C=CCN1C(=O)[C@@H](CC(=O)NCCCOC)[C@]2(C(=O)OCC)CCCCC/C=C/12 | -5 | / | / | / | /
COc1cc2c(cc1/C=C/C(=O)O)OC(C)C2 (configuration not stated) | -279 | -32 | 13 | 4 | +
CCN(CC)c1ccc(NC(=O)c2cc3c(C)nn(-c4ccccc4)c3s2)cc1 | 12 | / | / | / | /
COc1ccc(C(=O)/C=C/Nc2c(C)n(C)n(-c3ccccc3)c2=O)cc1OC | -12 | -3 | -9 | 35* | -1
C=COC(=O)CSc1snc(SCC(=O)OC)c1C#N | 4 | 33* | 9 | 7 | 1
Cn1nnc(NC(=S)NC(=O)c2ccc(-c3ccc(Br)cc3)o2)n1 | 3 | 1 | 97 | 26 | 2
COc1ccc(/C=N/N=C2/NC(=O)C(CC(=O)O)S2)cc1OCc1ccc(Cl)cc1Cl (configuration not stated) | -2 | 7 | 2 | 35* | -10
CN1C(=O)NC(c2ccc(O)cc2)C(C(=O)c2cccs2)C1(O)C(F)(F)F (configuration not stated) | 8 | 7 | -1 | 43* | -4
COc1cc(/C=C(/C#N)c2ccc(F)cc2)ccc1OCc1ccc(C(=O)O)o1 | 16 | 3 | 78 | 45* | 1
COc1ccc2ccccc2c1/C=N\NC(=O)c1cccnc1 | -2 | -5 | -10 | 35* | 2
SMILES | CCHF vOTU inh | RecA splice inh | Mtb bLac sens | GDH-TPI counter | Mtb FBA inh
NS(=O)(=O)c1ccc(N2N=C(c3ccccc3)CC2c2ccccc2Br)cc1 (configuration not stated) | -136 | / | / | 21 | +
Cc1cc(C(F)(F)F)c(C#N)c(=O)[nH]1 | -116 | / | 16 | 15 | 137*
Cc1onc(-c2ccccc2Cl)c1C(=O)Nc1nnc(-c2cccc([N+](=O)[O-])c2)s1 | 11 | 4 | -5 | 35* | 3
CN(C(=S)Nc1ccccc1)c1ccccc1 | 1 | -3 | 4 | -2 | 5
COC(=O)[C@]12C[C@H](CC(=O)NCCCN3CCCC3=O)C(=O)N(Cc3ccc(Cl)cc3Cl)C1=C[C@H](C1CCCC1)O[C@@H]2C | 4 | / | / | / | /
O=c1c2ccccc2sc2ccc(NCCCN3CCOCC3)cc12 | 9 | -7 | 1 | 2 | 7
COc1ccc(C2c3cc4c(cc3OC(N3CCOCC3)C2C)OCO4)c(OC)c1 (configuration not stated) | 0 | / | / | 10 | 4
CC(C)(C)OC(=O)NCCC(=O)Oc1ccc2ccc(=O)oc2c1 | / | -63 | 5 | 10 | +
CCC(C)N(CC(=O)Nc1cccc(C)c1C)C(=O)CCl (configuration not stated) | / | 43* | 86 | 0 | 5
Cc1ccc(C(=O)NS(=O)(=O)c2ccc(N=NN(C)C)cc2)cc1 | -2 | 0 | 4 | 11 | -3
COc1ccc(/C=C2/N=C(SC)NC2=O)cc1OC | 3 | -2 | -4 | 40* | -6
CC(C)(C)c1ccc(C(=O)NCc2cccnc2)cc1 | -8 | -1 | 4 | 10 | -2
Cn1nc([N+](=O)[O-])c(C(C#N)c2ccccn2)c(Cl)c1=O (configuration not stated) | -4 | 46* | 91 | 12 | -1
O=C(/C=C/c1cccs1)Nc1cccnc1 | 9 | 0 | -5 | 32* | -3
COc1ccccc1C=NNc1nc(C)cc(=O)[nH]1 | 8 | / | / | 37* | 0
O=[N+]([O-])c1ccc(/C=[N+](\[O-])[C@@H]2CCCC[C@@H]2/[N+]([O-])=C/c2ccc([N+](=O)[O-])o2)o1 | 16 | -14 | 100 | 34* | -1
O=C(NCCc1ccccc1)OCc1cn(Cc2ccc(F)c(F)c2)nn1 | -13 | / | / | / | /
CC(C)c1ccc2[nH]c3c(c2c1)CCC/C3=N\NC(=O)c1ccncc1 | 8 | 2 | 98 | 16 | 5
CCC(=O)Nc1nc2ccc([N+](=O)[O-])cc2s1 | 10 | -2 | -13 | 31* | 3
COc1cc(C(c2c(C)n(C)n(-c3ccccc3)c2=O)c2c(C)n(C)n(-c3ccccc3)c2=O)cc(Br)c1O | -10 | -4 | 5 | -8 | 2
Cc1c(NC(=O)C2CCCN(S(=O)(=O)c3ccc(C(C)(C)C)cc3)C2)c(=O)n(-c2ccccc2)n1C (configuration not stated) | -1 | / | / | / | /
CCOC(=O)[C@@]12CCCC3=C1N(CCC3)C(=O)[C@H]2CC(=O)NCCCCc1ccccc1 | 17 | / | / | / | /
O=C(NCC1CC1)C1Cc2c(-c3cccc(F)c3)ccnc2O1 (configuration not stated) | 2 | / | / | 10 | 2
CCn1c(COc2ccc(C)cc2)nnc1SCC(=O)c1ccc(-c2ccccc2)cc1 | 20 | / | / | / | /
CC(=O)c1ccc(Nc2nc(C)cc(C)n2)cc1 | 1 | -2 | 5 | 33* | 0
Clc1cccc(N/N=C/c2ccncc2)c1 | 11 | 4 | 69 | 26 | 0
O=C(CC12CC3CC(CC(C3)C1)C2)NCC(=O)OCc1cc(=O)oc2ccc3ccccc3c12 | -28 | -3 | 73 | 9 | 36*
C1=C(c2ccc(-c3ccccc3)cc2)Nc2ncnn2C1c1ccco1 (configuration not stated) | -29 | / | / | 9 | 13
CN(C)CC(=O)N[C@H]1C[C@@H]2O[C@@H](CO)CC[C@@H]2O[C@@H]1CCc1ccc(-c2ccc(F)cc2)cc1 | -7 | / | / | / | /
